Measured values taken from ChEMBL document CHEMBL1961873, “Compounds: GSK PKIS; Assays: Nanosyn kinase panel” (2012).

Legend:
[1] = biological target: Ribosomal protein S6 kinase alpha-6 (Homo sapiens) (UniProt Q9UK32); details: at 1 µM;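 note: each value is a mean inhibition of RSK4 from a GSK PKIS panel screen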
[2] = biological target: T1, Serine/threonine-protein kinase Sgk1 (Homo sapiens) (UniProt O00141); details: at 0.1 µM
T1 sequence (whole entry): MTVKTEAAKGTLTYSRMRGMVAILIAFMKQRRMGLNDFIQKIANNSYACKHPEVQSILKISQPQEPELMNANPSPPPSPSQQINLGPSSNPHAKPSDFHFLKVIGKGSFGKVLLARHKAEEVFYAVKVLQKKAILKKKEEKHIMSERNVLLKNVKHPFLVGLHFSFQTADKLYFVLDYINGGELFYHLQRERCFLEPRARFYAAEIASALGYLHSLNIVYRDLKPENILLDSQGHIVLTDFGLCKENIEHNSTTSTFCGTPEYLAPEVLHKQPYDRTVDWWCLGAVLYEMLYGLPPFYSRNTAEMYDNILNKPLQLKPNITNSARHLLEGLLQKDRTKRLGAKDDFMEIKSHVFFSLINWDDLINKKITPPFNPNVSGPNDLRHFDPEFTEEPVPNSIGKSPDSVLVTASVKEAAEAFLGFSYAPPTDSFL

[3] = biological target: T1, Serine/threonine-protein kinase Sgk1 (Homo sapiens); details: at 1 µM
[4] = biological target: T2, Serine/threonine-protein kinase Sgk2 (Homo sapiens) (UniProt Q9HBY8); details: at 0.1 µM
T2 sequence (whole entry): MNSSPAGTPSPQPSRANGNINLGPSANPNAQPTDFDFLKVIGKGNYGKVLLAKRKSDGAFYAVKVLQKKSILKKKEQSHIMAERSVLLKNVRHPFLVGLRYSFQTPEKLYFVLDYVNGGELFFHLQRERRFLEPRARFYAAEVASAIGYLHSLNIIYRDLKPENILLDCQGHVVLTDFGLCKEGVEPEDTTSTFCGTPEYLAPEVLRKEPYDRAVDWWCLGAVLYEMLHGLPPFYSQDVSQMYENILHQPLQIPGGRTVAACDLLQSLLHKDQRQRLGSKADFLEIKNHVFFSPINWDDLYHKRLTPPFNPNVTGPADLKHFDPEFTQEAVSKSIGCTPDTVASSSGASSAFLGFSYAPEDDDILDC

[5] = biological target: T2, Serine/threonine-protein kinase Sgk2 (Homo sapiens); details: at 1 µM
[6] = biological target: T3, Serine/threonine-protein kinase Sgk3 (Homo sapiens) (UniProt Q96BR1); details: at 0.1 µM
T3 sequence (whole entry): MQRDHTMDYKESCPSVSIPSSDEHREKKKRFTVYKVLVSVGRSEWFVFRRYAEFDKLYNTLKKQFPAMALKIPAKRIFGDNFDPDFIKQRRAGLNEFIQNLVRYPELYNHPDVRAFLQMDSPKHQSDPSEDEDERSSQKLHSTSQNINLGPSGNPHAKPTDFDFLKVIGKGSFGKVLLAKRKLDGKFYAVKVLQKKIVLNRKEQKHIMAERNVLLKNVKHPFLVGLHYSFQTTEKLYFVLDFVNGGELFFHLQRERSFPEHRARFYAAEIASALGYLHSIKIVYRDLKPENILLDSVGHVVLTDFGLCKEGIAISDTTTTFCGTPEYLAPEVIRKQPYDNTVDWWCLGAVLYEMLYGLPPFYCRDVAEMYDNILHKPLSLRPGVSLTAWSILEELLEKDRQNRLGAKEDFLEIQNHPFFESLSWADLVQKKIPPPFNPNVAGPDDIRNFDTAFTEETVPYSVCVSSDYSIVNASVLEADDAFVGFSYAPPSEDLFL

[7] = biological target: T3, Serine/threonine-protein kinase Sgk3 (Homo sapiens); details: at 1 µM
[8] = biological target: 5'-AMP-activated protein kinase catalytic subunit alpha-1 (Homo sapiens) (UniProt Q13131); details: at 0.1 µM
[9] = biological target: 5'-AMP-activated protein kinase catalytic subunit alpha-1 (Homo sapiens) (UniProt Q13131); details: at 1 µM
[10] = biological target: 5'-AMP-activated protein kinase catalytic subunit alpha-2 (Homo sapiens) (UniProt P54646); details: at 0.1 µM
[11] = biological target: 5'-AMP-activated protein kinase catalytic subunit alpha-2 (Homo sapiens) (UniProt P54646); details: at 1 µM
[12] = biological target: T4, NUAK family SNF1-like kinase 1 (Homo sapiens) (UniProt O60285); details: at 0.1 µM
T4 sequence (whole entry): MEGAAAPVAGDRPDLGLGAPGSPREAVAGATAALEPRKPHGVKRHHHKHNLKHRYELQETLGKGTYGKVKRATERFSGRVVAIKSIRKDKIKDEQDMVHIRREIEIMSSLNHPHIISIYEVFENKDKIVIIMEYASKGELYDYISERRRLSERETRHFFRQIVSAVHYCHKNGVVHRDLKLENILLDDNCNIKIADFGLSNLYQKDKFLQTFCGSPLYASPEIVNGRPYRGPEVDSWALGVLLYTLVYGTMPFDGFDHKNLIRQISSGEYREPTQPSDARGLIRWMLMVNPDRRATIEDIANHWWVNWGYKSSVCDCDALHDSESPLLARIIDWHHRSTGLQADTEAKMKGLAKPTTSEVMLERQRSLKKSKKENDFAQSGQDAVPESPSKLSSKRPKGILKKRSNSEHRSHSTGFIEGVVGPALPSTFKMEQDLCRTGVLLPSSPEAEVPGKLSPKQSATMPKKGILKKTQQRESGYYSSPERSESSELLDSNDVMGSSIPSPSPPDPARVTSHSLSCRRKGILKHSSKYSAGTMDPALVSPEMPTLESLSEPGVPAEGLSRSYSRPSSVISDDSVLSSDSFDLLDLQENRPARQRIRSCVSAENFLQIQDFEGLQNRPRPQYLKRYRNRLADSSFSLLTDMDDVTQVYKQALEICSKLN

[13] = biological target: T4, NUAK family SNF1-like kinase 1 (Homo sapiens); details: at 1 µM
[14] = biological target: T5, Serine/threonine-protein kinase BRSK1 (Homo sapiens) (UniProt Q8TDC3); details: at 0.1 µM
T5 sequence (whole entry): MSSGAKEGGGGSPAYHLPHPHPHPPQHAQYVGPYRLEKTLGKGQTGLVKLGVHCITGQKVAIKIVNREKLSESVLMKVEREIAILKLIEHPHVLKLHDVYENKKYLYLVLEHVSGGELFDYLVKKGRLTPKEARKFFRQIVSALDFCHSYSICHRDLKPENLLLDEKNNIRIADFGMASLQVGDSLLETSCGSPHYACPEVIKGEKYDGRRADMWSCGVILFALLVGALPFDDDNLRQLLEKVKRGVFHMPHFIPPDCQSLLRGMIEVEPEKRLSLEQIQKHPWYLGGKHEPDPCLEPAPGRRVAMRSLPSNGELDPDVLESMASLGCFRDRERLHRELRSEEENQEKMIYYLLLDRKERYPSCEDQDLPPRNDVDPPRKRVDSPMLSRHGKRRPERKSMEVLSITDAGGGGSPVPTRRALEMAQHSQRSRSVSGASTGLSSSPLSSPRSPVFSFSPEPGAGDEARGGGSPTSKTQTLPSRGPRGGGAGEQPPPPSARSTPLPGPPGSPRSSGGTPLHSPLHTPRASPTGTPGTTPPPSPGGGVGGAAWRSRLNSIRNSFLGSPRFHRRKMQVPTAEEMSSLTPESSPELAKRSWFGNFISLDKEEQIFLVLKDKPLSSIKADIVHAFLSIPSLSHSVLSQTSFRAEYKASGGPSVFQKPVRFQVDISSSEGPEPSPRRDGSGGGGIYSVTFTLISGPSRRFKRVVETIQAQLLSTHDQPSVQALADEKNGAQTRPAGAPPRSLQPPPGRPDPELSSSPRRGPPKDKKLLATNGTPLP

[15] = biological target: T5, Serine/threonine-protein kinase BRSK1 (Homo sapiens); details: at 1 µM
[16] = biological target: T6, Serine/threonine-protein kinase BRSK2 (Homo sapiens) (UniProt Q8IWQ3); details: at 0.1 µM
T6 sequence (whole entry): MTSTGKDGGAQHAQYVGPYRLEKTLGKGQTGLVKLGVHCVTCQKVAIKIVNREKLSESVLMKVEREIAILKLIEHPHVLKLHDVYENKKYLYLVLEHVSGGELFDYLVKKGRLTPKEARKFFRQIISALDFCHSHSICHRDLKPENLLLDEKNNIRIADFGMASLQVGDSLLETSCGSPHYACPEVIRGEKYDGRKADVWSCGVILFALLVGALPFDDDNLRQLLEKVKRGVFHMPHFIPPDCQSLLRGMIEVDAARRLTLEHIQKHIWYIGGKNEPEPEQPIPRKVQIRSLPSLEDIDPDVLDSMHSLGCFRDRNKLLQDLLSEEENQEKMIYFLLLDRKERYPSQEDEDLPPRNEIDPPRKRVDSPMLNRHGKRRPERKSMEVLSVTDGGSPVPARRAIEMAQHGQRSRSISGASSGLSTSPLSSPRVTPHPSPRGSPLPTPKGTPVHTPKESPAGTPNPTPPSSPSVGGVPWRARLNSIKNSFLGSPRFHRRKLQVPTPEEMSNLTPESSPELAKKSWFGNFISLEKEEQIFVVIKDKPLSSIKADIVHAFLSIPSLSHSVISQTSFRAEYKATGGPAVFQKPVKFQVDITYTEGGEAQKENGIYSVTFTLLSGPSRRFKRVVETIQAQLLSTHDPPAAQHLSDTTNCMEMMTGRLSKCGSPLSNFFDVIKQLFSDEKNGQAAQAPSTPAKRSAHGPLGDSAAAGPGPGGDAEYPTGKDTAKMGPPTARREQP

[17] = biological target: T6, Serine/threonine-protein kinase BRSK2 (Homo sapiens); details: at 1 µM
[18] = biological target: Calcium/calmodulin-dependent protein kinase type 1D (Homo sapiens) (UniProt Q8IU85); details: at 0.1 µM
[19] = biological target: Calcium/calmodulin-dependent protein kinase type 1D (Homo sapiens) (UniProt Q8IU85); details: at 1 µM
[20] = biological target: Calcium/calmodulin-dependent protein kinase type II subunit alpha (Homo sapiens) (UniProt Q9UQM7); details: at 0.1 µM;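 note: reported values are averages (mean inhibition of CAMK2A)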
Sequence of Calcium/calmodulin-dependent protein kinase type II subunit alpha (Homo sapiens) (Q9UQM7 whole entry): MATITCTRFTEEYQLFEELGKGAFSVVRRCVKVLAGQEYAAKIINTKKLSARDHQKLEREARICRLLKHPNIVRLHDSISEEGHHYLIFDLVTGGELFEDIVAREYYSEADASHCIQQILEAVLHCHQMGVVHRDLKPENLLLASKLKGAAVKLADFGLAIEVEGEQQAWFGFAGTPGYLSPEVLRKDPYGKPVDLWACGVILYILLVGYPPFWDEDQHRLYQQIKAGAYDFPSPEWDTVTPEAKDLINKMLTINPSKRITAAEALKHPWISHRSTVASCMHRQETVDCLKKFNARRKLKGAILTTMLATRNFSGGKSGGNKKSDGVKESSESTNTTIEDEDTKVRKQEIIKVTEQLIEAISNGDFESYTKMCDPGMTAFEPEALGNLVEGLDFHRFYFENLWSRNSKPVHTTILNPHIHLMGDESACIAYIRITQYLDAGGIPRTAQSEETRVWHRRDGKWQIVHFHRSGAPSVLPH

Sequence of 5'-AMP-activated protein kinase catalytic subunit alpha-1 (Homo sapiens) (Q13131 whole entry, looked up): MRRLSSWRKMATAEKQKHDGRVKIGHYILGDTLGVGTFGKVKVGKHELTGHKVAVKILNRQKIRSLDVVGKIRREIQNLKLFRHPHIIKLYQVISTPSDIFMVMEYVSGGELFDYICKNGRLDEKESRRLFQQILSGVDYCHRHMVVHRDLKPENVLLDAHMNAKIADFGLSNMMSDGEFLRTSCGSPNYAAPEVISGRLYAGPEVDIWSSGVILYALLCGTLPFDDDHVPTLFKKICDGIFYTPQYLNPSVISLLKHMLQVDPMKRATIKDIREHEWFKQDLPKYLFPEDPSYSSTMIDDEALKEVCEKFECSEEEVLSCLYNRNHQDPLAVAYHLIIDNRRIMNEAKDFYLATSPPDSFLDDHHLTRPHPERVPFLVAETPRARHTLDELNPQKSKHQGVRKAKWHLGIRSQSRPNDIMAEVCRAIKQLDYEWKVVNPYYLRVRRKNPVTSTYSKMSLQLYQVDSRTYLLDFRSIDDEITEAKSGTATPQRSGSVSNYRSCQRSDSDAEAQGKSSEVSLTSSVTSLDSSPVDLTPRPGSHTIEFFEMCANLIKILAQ
Sequence of Ribosomal protein S6 kinase alpha-6 (Homo sapiens) (Q9UK32 whole entry): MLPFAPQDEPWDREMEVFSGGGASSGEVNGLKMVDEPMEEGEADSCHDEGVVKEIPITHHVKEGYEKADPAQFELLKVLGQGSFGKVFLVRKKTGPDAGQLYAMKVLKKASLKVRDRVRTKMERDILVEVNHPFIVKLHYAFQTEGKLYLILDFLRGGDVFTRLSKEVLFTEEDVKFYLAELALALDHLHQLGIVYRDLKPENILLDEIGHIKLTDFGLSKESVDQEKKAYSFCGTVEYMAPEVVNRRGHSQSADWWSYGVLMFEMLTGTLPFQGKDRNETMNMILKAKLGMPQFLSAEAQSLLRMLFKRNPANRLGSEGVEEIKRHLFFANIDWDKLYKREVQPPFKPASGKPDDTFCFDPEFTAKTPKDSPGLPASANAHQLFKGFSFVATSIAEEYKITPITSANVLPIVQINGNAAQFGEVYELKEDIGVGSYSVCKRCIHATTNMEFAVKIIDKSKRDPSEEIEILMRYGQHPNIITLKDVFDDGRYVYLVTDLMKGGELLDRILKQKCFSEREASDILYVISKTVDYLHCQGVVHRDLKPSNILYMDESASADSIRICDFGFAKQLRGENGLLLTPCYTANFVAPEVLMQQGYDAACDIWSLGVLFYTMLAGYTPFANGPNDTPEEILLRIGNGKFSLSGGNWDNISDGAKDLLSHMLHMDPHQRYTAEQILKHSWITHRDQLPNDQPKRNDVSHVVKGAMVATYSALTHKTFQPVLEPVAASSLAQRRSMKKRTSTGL
Sequence of Calcium/calmodulin-dependent protein kinase type 1D (Homo sapiens) (Q8IU85 whole entry, looked up): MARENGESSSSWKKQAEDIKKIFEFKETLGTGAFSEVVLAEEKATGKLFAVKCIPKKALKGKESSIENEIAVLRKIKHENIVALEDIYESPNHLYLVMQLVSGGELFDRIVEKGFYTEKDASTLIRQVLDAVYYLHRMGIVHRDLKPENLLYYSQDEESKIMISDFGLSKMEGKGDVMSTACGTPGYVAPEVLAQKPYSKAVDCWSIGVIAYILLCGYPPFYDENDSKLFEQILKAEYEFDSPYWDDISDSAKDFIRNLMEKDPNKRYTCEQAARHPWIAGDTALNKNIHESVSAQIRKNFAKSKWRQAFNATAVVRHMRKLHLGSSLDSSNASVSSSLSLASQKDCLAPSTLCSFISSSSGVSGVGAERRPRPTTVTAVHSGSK
Sequence of 5'-AMP-activated protein kinase catalytic subunit alpha-2 (Homo sapiens) (P54646 whole entry, looked up): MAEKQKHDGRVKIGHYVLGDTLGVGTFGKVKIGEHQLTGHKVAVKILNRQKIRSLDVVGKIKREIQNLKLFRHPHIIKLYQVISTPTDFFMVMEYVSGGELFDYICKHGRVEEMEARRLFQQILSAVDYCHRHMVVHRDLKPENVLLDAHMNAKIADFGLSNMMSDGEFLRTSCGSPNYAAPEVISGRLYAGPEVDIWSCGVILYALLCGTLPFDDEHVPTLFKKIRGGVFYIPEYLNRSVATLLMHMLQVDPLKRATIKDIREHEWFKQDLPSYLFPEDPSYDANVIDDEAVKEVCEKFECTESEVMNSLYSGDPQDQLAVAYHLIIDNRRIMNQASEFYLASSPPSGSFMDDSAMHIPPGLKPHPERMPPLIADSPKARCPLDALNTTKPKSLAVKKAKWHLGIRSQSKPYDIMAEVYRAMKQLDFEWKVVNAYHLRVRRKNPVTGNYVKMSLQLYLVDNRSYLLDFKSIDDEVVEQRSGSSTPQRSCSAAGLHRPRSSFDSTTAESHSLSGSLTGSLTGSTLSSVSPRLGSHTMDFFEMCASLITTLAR

| SMILES | inhibition [1] [%] | inhibition [2] [%] | inhibition [3] [%] | inhibition [4] [%] | inhibition [5] [%] | inhibition [6] [%] | inhibition [7] [%] | inhibition [8] [%] | inhibition [9] [%] | inhibition [10] [%] | inhibition [11] [%] | inhibition [12] [%] | inhibition [13] [%] | inhibition [14] [%] | inhibition [15] [%] | inhibition [16] [%] | inhibition [17] [%] | inhibition [18] [%] | inhibition [19] [%] | inhibition [20] [%] |
| --- | --- | --- | --- | --- | --- | --- | --- | --- | --- | --- | --- | --- | --- | --- | --- | --- | --- | --- | --- | --- |
| N#Cc1cccc(Nc2nccc(-c3cnn4ncccc34)n2)c1 | 8.8 | 2.22 | 10.4 | 4.89 | 5.14 | 5.14 | 7.33 | 2.67 | 10.4 | 2.03 | 12.5 | 38.5 | 73.4 | 0.94 | 7.19 | 2.94 | 12.1 | -0.83 | 3.54 | 7.55 |
| COc1cc(/C=N/Nc2ncnc3c2cnn3C(C)C)ccc1O | 3.17 | 1.69 | 2.88 | 1.5 | 1.93 | 0.68 | 2.8 | 1.32 | 4.22 | 3.01 | 4.32 | 7.43 | 22.3 | 1.45 | 7.43 | 1.52 | 12.1 | 1.23 | 0.59 | -0.2 |
| CC(C)c1ccc2c(c1)NC(=O)/C2=N/Nc1ccc(S(N)(=O)=O)cc1 | 0.17 | 0.54 | 0.73 | 5.31 | -4.03 | 4.97 | -1.88 | -0.83 | 0.29 | 1.03 | 0.27 | 11 | 41.7 | 0.3 | 1.21 | -0.18 | 7.2 | -0.63 | 1.05 | -0.9 |
| O=C1Nc2ccccc2/C1=C/Nc1ccc2[nH]c(=O)[nH]c2c1 | 16.3 | 5.08 | 22.7 | 1.44 | 13.4 | 3.83 | 9.07 | 6.25 | 20 | 4.32 | 12.8 | 12.6 | 46 | 1.38 | 15.7 | 5.21 | 25.8 | -1.27 | 1.07 | 3.83 |
| Cc1ccc2c(-c3ccnc(Nc4ccc5c(c4)OCCO5)n3)c(-c3ccc(C(F)(F)F)cc3)nn2n1 | 0.44 | 0.85 | 1.65 | -0.62 | -1.7 | 0.16 | -1.14 | 0.51 | 3.23 | 0.13 | 1.71 | -1.23 | 1.59 | -0.85 | 1.31 | 0.24 | 0.79 | 0.52 | 9.99 | 0.68 |
| CS(=O)(=O)Nc1cccc(-c2ccc3c(NC(=O)C4CC4)n[nH]c3c2)c1 | 1.64 | 1.2 | 1.36 | 0.93 | -0.04 | 1.19 | -0.96 | 1.97 | 1.56 | -0.32 | 6.02 | -0.11 | 1.95 | 3.46 | 18.7 | 2.32 | 19.1 | 2.26 | 1.87 | 7.84 |
